The campaign covered roughly 200,000 compounds. About 560 (0.28%) were called active. The sample as a whole holds a higher share of actives than the screen did. Unmarked numbers belong to inactive results. The call rests on the fitted dose curve; in most records, active means well fitted inhibition curve with a large enough effect; inconclusive means small, poorly fitted or top-dose-only effect; inactive means flat fitted curve, though single readings scatter.
On the % scale 0 is the no-effect control and ±100 the full control effect; potency means the concentration at half of the fitted maximal effect.

The experiment has as its target Luciferin 4-monooxygenase (Photuris pensylvanica) (UniProt Q27757). Nature of the experiment: Counterscreen for Luciferase (Kinase-Glo TM) Inhibition. Further: nearly all actives have a fitted effect of over 60% in size. The following applies: ATP luminescence, 8 min; series mostly up to 38.3 µM; activity change, negative = inhibition: at the top concentration. The protocol: NCGC Assay Overview: NIH Molecular Libraries Screening Centers Network [MLSCN] NIH Chemical Genomics Center [NCGC] MLSCN Grant: None Luciferase (Kinase-Glo, Promega Corporation) was assayed for its ability to generate light using ATP and luciferin as substrates. The ATP concentration in the assay (10 uM) was within the linear range of enzyme activity for the assay conditions used.
NCGC Assay Protocol Summary: Four uL of substrate mix (final concentration, 50 mM imidazole pH 7.2, 50 mM KCl, 7 mM MgCl2, 10 uM ATP, 0.01% Tween 20, 0.05% BSA) was dispensed into white 1536 well plates. Twenty-three nL of compound was delivered by a pin tool and 2 uL of luciferase detection mix (Kinase-Glo, Promega)) was added. Following 8-minute incubation at ambient temperature, luminescence was measured by a ViewLux (Perkin Elmer) at 5 seconds exposure/plate.
As to `C=C1c2cccc(OC)c2O[C@H](C(=O)OCC)[C@@H]1CCCCCC`, the activity change, negative = inhibition was 0.372% [at 39.9 µM].
On the same count and under the same terms, in the case of `O=c1oc2ccccc2cc1-c1csc(Nc2ccc(O)cc2)n1` it was -5.88%.
Still for that read-out and setting: in the case of `Cc1ccnc(NC(=O)c2ccc(NC(=O)c3ccco3)cc2)c1` it was -2.89%; in that of `COc1ccc(-c2cn3ccsc3n2)cc1`, -24.5%.
Still for that read-out and setting: in the case of `COc1cc(OC)c2c(c1)OC(=O)CC2c1cc(OC)c(OC)c(OC)c1` (configuration not stated) it was -1.07% [at 39.9 µM]; in that of `COC(=O)c1ccc(NCC(=O)N2CCCCCC2)cc1`, 0.973%.
For `CC(=C/c1ccccc1)/C=N/NC(=O)c1cc(C)oc1C`, the “activity change, negative = inhibition” value is -23.6%.
Take `Cc1csc(-c2coc3cc(O[C@@H]4O[C@H](CO)[C@@H](O)[C@@H](O)[C@H]4O)ccc3c2=O)n1`: the Potency is 3.55 µM (active).
With `COc1cc(/C=N/NC(=O)c2ccccc2)ccc1OS(=O)(=O)c1ccccc1`, the “activity change, negative = inhibition” value was -4.13%.
Consider `COC(=O)c1ccc(NCC(=O)c2ccccc2)cc1`, for which the Potency is 10 µM (active).
`CCCCC[C@H](O)/C=C/[C@@H]1[C@@H](CC(=O)CCC(=O)O)[C@@H](O)C[C@H]1O`: the “activity change, negative = inhibition” value is 0.788%.
The same measure, in the same setting: for `Cc1cc2oc(=O)cc(-c3ccccc3)c2c(C)c1-c1ccc(OC(F)(F)F)cc1` the value was 2.9% [at 39.9 µM].
On the same count and under the same terms, for `CCCCCCCC[C@@H](O)/C=C/C=C/C=C\[C@@H](O)CCCC(=O)O` the value was -0.585%; for `CCN1C(=O)N[C@@H](c2ccccc2)[C@H](C(C)=O)[C@H]1C`, -7.74% [at 7.66 µM].
Consider `NC1CCN(O)C1=O` (configuration not stated), for which the “activity change, negative = inhibition” value is 0.152%.
Still for that read-out and setting: in the case of `COc1ccc(C(=O)NC(=S)Nc2ccc(N3CCCC3)cc2)cc1OC` it was -0.802%.
In the case of `COc1ccccc1CNC(=O)c1ccc(SC)cc1OC`, the “activity change, negative = inhibition” value is -0.807%.
Take `Cc1csc(-c2nc3ccccc3n2C)n1`: the Potency was 4.47 µM (active).
Turning to `COc1cccc(-c2cc(=O)c3cc(NC(=O)c4ccc(C)cc4)ccc3[nH]2)c1`, the activity change, negative = inhibition was -2.75% [at 39.9 µM].
On to `COC(C)C(C(=O)OCC1=CCN2CC[C@H](O)[C@@H]12)C(C)C` (some centres not stated), for which the “activity change, negative = inhibition” value is 0.48%.
Still for that read-out and setting: for `C=CC1=C2C=C(C3CC3)N(C(CO)CO)C=C2C(=O)C(C)(OC(=O)c2ccco2)C1=O` (configuration not stated) the value was -0.389% [at 7.66 µM].
`COc1cccc(/C=N/NC(=O)c2[nH]nc3c2CCc2ccccc2-3)c1O`: the “activity change, negative = inhibition” value was -1.04%.
`COc1cccc(/C=N/Nc2cc(C)nc(-c3ccccc3O)n2)c1O`: the “activity change, negative = inhibition” value was -0.876%.
Turning to `CCCCS(=O)(=O)N1C2=NC(C(=O)OC)=C(C(=O)OC)[C@@H]3N(Cc4ccccc4)c4ccccc4[C@]23C[C@H]1C(=O)OC`, the activity change, negative = inhibition is -7.24% [at 7.66 µM].
Same read-out and setting: for `CCCCCCCC1=Cc2ccc(F)cc2C(C(C(=O)OC)C(=O)OC)N1C(=O)OC` (configuration not stated) the value was “inactive”; for `CCOC(=O)C1=NO[C@@]2(C=C(Br)C(=O)[C@H]3O[C@H]32)C1`, 1.87%.
As to `COCOc1cc(OC)ccc1C(=O)/C=C/c1ccc([N+](=O)[O-])cc1`, the “activity change, negative = inhibition” value is -1.04%.
Regarding `Cn1cccc1-c1nc2ccccc2n1C`, the “activity change, negative = inhibition” value was 0.232%.
Consider `Cc1ccc(-c2cn3cc(C)ccc3n2)cc1`, for which the Potency was 11.2 µM (active).
`COc1cc(SC)ccc1C(=O)Nc1nc(C)cs1`: the Potency was 11.2 µM (active).
Regarding `C=CCn1c(C)cc(C2=NNC(=NCC)SC2)c1C`, the Potency was 7.94 µM (active).
On the same count and under the same terms, for `c1c2c(cc3sc(N4CCCCC4)nc13)OCCO2` the value was 12.6 µM (active).
For `CC(C)(C)OC(=O)NCCCCC1=CC2=CC(=O)C(C)(OC(=O)c3cccs3)C(=O)C2=CO1` (configuration not stated), the “activity change, negative = inhibition” value is -0.695%.
In the case of `CC[C@H](C)[C@@H](NC(=O)O[C@@H]1C(=O)c2cc(OC)ccc2O[C@H]1c1cccc(OC)c1)C(=O)OC`, the “activity change, negative = inhibition” value was 4.76%.
`Cc1ccnc(NC(=O)c2ccoc2C)c1`: the Potency is 6.31 µM (active).
On to `COc1cc(SC)ccc1C(=O)Nc1cc(C)ccn1`, for which the “activity change, negative = inhibition” value is -13.8%.
Turning to `Cc1cc(C(=O)Cn2cnc3cc([N+](=O)[O-])ccc3c2=O)c(C)n1CC1CCCO1` (configuration not stated), the “activity change, negative = inhibition” value was 0.204%.
On the same count and under the same terms, for `COc1ccc2nc(Nc3nc4cc5c(cc4s3)OCCO5)sc2c1` the value was 1.58%; for `C[C@H]1Cc2c(-c3ccccc3)nc3c(c2CO1)CN(C(=O)C1CC1)CC3`, -7.42% [at 7.66 µM].
Take `COc1ccc(NC(=O)c2cccc(NC(=O)c3ccco3)c2)c(OC)c1`: the “activity change, negative = inhibition” value was 0.933%.
As to `N/C(=N\OC(=O)c1ccc([N+](=O)[O-])cc1)c1ccccn1`, the Potency was 8.91 µM (active).
For the compound `COc1ccc(C(=O)Nc2ccccc2C(=O)N/N=C/c2ccc(O)c(OC)c2)cc1`, the Potency was 1 µM (active).
In the case of `O=C(NCc1ccco1)O[C@@H]1C(=O)c2cc(Br)ccc2O[C@H]1c1ccc2c(c1)OCO2`, the “activity change, negative = inhibition” value is -0.751%.
In the case of `C=CC1=C2C=C(C3CC3)N(CC(C)C)C=C2C(=O)C(C)(OC(=O)c2ccco2)C1=O` (configuration not stated), the “activity change, negative = inhibition” value is -1.36% [at 7.66 µM].
The same measure, in the same setting: in the case of `CCc1cccc(OC2OC(CO)C(O)C(O)C2NC(C)=O)c1` (configuration not stated) it was 0.91%; in that of `CC(C)C[C@H](NC(=O)[C@H](O)[C@H](N)Cc1ccccc1)C(=O)O`, -2.08%.
With `Cc1ccsc1C(=O)OCC(=O)c1cc(C)n(CC2CCCO2)c1C` (configuration not stated), the Potency was 12.6 µM (active).
As to `COc1ccccc1C(=O)NNC(=O)c1ccc(NC(=O)c2ccccc2)cc1`, the “activity change, negative = inhibition” value was 2.71%.
On the same count and under the same terms, for `COc1ccc(-c2nc3c(c4c2C[C@H](c2ccccc2)OC4)CN(C(=O)c2cccnc2)CC3)c(C)c1` the value was -3.92% [at 7.66 µM].
Still for that read-out and setting: in the case of `COc1ccc(CCn2c(-c3ccco3)nc3nc4ccccc4nc32)cc1OC` it was -1.99%.
`C/C=C(\C)C(=O)O[C@H]1CC(C)=C2C(=O)C=C(C)C2[C@@H]2OC(=O)[C@@](C)(OC(=O)C=C(C)C)C21` (some centres not stated): the “activity change, negative = inhibition” value is -12.3%.
Consider `Cc1cccc([C@H]2[C@@H]3C=CC[C@@H](C)[C@@H]3C(=O)N2Cc2ccccc2)c1`, for which the “activity change, negative = inhibition” value was -0.116% [at 39.9 µM].
As for `Cc1ccc(S(=O)(=O)N2CCC(=O)N([C@H](COCc3ccccc3)Cc3ccccc3)CC2)cc1`, the activity change, negative = inhibition is 5.82% [at 39.9 µM].
The same measure, in the same setting: for `Cc1ccccc1-c1ccc(C(=O)O)s1` the value was 3.14% [at 39.9 µM]; for `CC(C)(C)OC(=O)NCCCC1=CC2=CC(=O)C(C)(OC(=O)c3ccco3)C(=O)C2=CO1` (configuration not stated), -0.651%.
On to `O=C(O)C1CCCN(CCC=C(c2ccccc2)c2ccccc2)C1` (configuration not stated), for which the “activity change, negative = inhibition” value was -0.135%.
The same measure, in the same setting: in the case of `O=C(OCc1ccc([N+](=O)[O-])cc1)c1ccccn1` it was 1.98%; in that of `CC(=O)[C@H](C(c1ccccc1)N1CCOCC1)N1CCOCC1` (some centres not stated), -6.68% [at 7.66 µM].
Same read-out and setting: for `COc1ccc(-c2c(C)cc3oc(=O)cc(-c4ccccc4)c3c2C)cc1F` the value was -1.32% [at 39.9 µM]; for `O=C1OCCN1C(=O)[C@H]1[C@H](c2ccc(Cl)cc2)C(c2cccc(Cl)c2)=NN1c1ccc(Br)cc1`, 2.51% [at 39.9 µM]; for `CC1=C(C/C=C(\C)CCCC(C)CCCC(C)CCCC(C)C)C(=O)c2ccccc2C1=O` (configuration not stated), 1.77% [at 39.9 µM].
For `C=CCSc1nc2ccccc2[nH]1`, the “activity change, negative = inhibition” value was -7.25%.

These data come from PubChem BioAssay AID1379 (National Center for Advancing Translational Sciences (NCATS), 2008).
